Source: PubChem BioAssay (NCI)
The panel holds about 79,000 compounds, 15% with a hit somewhere; the sample as a whole holds those more often. Active and inactive are the calls of the source. Cut-off read from the data, not from the text of the source: active = growth inhibition above about 70%; inactive = the rest. Where a SMILES comes first, the peptide text is derived from it. The star is where a group is joined. Boc = CC(C)(C)OC(=O)*; OcHex = C1CCC(O*)CC1

Columns and labels:
[1] = NCI Yeast Anticancer Drug Screen. Data for the rad50 strain (AID 155);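 note: 0% = growth of vehicle-only cultures of the same strain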; conditions: S. cerevisiae rad50 strain growth inhibition; at 50.0 µM; active compounds read high
Method in brief: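 A DNA repair-deficient yeast mutant serves as the test organism; compound-induced growth inhibition is calculated against vehicle-treated cells.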

[2] = NCI Yeast Anticancer Drug Screen. Data for the mec2-1 strain (AID 157); conditions: S. cerevisiae mec2-1 strain, at 50.0 µM, active compounds read high
Method in brief: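 mec2-1 yeast strain, carrying an alteration in DNA damage repair or cell cycle control, was exposed to compounds; growth inhibition was measured relative to vehicle-treated controls.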

[3] = NCI Yeast Anticancer Drug Screen. Data for the sgs1 mgt1 strain (AID 161);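 note: 0% = growth of cultures given vehicle only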; conditions: S. cerevisiae sgs1 mgt1 strain, at 50.0 µM, active compounds read high
Method in brief: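 This yeast growth screen uses a strain with defined DNA-repair lesions; compound-treated growth is compared with vehicle-treated growth.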

[4] = NCI Yeast Anticancer Drug Screen. Data for the cln2 rad14 strain (AID 165);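 note: 0% = growth equal to vehicle treated cultures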; conditions: S. cerevisiae cln2 rad14 strain, at 50.0 µM, active compounds read high
Method in brief: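 Yeast carrying cln2 and rad14 alterations (cell cycle control and DNA damage repair) were exposed to compounds. Growth inhibition was measured against vehicle-treated controls.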

[5] = NCI Yeast Anticancer Drug Screen. Data for the bub3 strain (AID 167); conditions: S. cerevisiae bub3 mutant strain, at 50.0 µM, active compounds read high
Method in brief: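 Inhibition values come from growth of compound-treated mutant yeast normalised to vehicle-treated controls.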

[6] = NCI Yeast Anticancer Drug Screen. Data for the mlh1 rad18 strain (AID 175); conditions: S. cerevisiae mlh1 rad18 strain growth inhibition; at 50.0 µM; active compounds read high
Method in brief: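 Growth inhibition of the yeast strain was measured after compound exposure and expressed relative to vehicle-treated controls. The strain carries defined defects in DNA damage repair.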

Measured: growth inhibition

CN(C)C(=S)/N=C(\N)N(C)C
inactive: [1] 4.2% | [2] -8.55% | [3] -3.8% | [4] -0.45% | [5] 1.7% | [6] 15.6%

COC(=O)c1nc(=S)[nH]c(C(=O)OC)c1C(=O)c1ccc(C)cc1
inactive: [1] -3.7% | [2] -7.15% | [3] 5.75% | [4] -14% | [5] 10.6% | [6] 21.4%

OC1CC2CCCCC2CC1Cl (configuration not stated)
inactive: [1] 6.15% | [2] 1.35% | [3] 0.7% | [4] -16.6% | [5] -19.1% | [6] 5.5%

O=C(Nc1ccccc1O)C(O)C(O)C(O)C(O)CO (configuration not stated)
inactive: [1] 35% | [2] 30.7% | [3] 38.8% | [4] 23.2% | [5] 52.1% | [6] 58.8%

CC(=O)CCC(=O)c1ccoc1
inactive: [1] 9.05% | [2] -4.2% | [3] 4.4% | [4] -10.1% | [5] -9.55% | [6] 9.25%

CCOC(=O)NC(=S)Nc1cn(C)cc1[N+](=O)[O-]
inactive: [1] 3.2% | [2] -5.9% | [3] 8.8% | [4] 1.9% | [5] 3.65% | [6] 11.7%

Cc1n(CC(=O)c2ccccc2)nc2sc(N)n[n+]12
inactive: [1] -50% | [2] -23.9% | [3] -68% | [4] -18.2% | [5] -14.8% | [6] -20.9%

OC(CN1CCc2ccccc2C1)c1ccccc1 (configuration not stated)
inactive: [1] 42.5% | [2] 8.05% | [3] 49% | [4] 27% | [5] 39.4% | [6] 35.8%

COc1cc(NCC2COc3c(ccc(OC)c3OC)C2=O)c([N+](=O)[O-])cc1OC (configuration not stated)
inactive: [1] 9.35% | [2] 20.2% | [3] 8.15% | [4] 15.4% | [5] -5.3% | [6] 21.4%

Nn1c(SSSSc2nnc(-c3ccccc3)n2N)nnc1-c1ccccc1
inactive: [1] -12.8% | [2] 3.85% | [3] -27.2% | [4] -19.7% | [5] 14.6% | [6] 4%

O=c1[nH]c(Nc2ccc(F)c(Cl)c2)nc2nc[nH]c12
inactive: [1] 4.4% | [2] 6.85% | [3] 4.6% | [4] -4.75% | [5] 2.55% | [6] -23.7%

COc1ccc(OC)c(NCC(=O)Nn2cnc3ccc(S(=O)(=O)Nc4cc(OC)ccc4OC)cc3c2=O)c1
inactive: [1] 36.9% | [2] 12.7% | [3] 27.6% | [4] 20.9% | [5] 50.8% | [6] 37.1%

O=C(NCCCN(CCCCN(CCCNC(=O)C(F)(F)F)Cc1ccc2ccccc2c1)Cc1ccc2ccccc2c1)C(F)(F)F
active: [1] 83.4% | [2] 87.3% | [3] 88.5% | [4] 88.2% | [5] 87% | [6] 92.5%

O=C(N/N=C/c1cc(Br)cc(Br)c1O)c1ccccc1
inactive: [1] 3.85% | [2] -1.4% | [3] 11.3% | [4] 3.85% | [5] -2.05% | [6] 28.4%

NC(=S)N/C=C(/c1ccc(Cl)cc1Cl)S(=O)(=O)Cc1ccc(Cl)cc1Cl
inactive: [1] 6.85% | [2] -6.7% | [3] 9.6% | [4] 6.95% | [5] 0.2% | [6] 9.7%

OC(CCNC12CC3CC(CC(C3)C1)C2)c1ccccc1 (configuration not stated)
inactive: [1] 29.8% | [2] 22.4% | [3] 59.2% | [4] 50.5% | [5] 33.4% | [6] 53.6%

CC(C)CC(NC(=O)OC(C)(C)C)C(=O)O (configuration not stated)
inactive: [1] -44.6% | [2] -51.7% | [3] -9.6% | [4] 14.6% | [5] -29.2% | [6] -16.9%

CCN(CC)C(=O)Sc1ccc(SC(=O)N(CC)CC)cc1
inactive: [1] -5% | [2] 12.6% | [3] -2.05% | [4] -5.65% | [5] -3.3% | [6] -6.4%

CCCCCCCC(NC(C)=O)(C(=O)OCC)C(=O)OCC
inactive: [1] -9.25% | [2] -19.1% | [3] -4.55% | [4] -29.9% | [5] 6.75% | [6] -28.8%

CC(CO)c1ccccc1 (configuration not stated)
inactive: [1] 8.15% | [2] 1.15% | [3] -13.9% | [4] -32.5% | [5] -13.4% | [6] -4%

CN1CCCC(C(=O)O)(c2ccccc2)CC1 (configuration not stated)
inactive: [1] -17.3% | [2] -5.95% | [3] -19.2% | [4] -35.2% | [5] -14.7% | [6] -24.1%

ClCCOCCOc1ccccc1Cl
inactive: [1] -24% | [2] -13.8% | [3] -8.1% | [4] -9.95% | [5] -22.1% | [6] -7%

O=S(=O)(Nc1c(Cl)c(Cl)c(NS(=O)(=O)c2ccccc2)c(Cl)c1Cl)c1ccccc1
inactive: [1] 46.2% | [2] 0.6% | [3] 13.4% | [4] -5.6% | [5] 4.55% | [6] 15.5%

CCOC(=O)c1[nH]n(-c2ccccc2)c(=O)c1/C=N/C(N)=S
inactive: [1] 2% | [2] -1.95% | [3] -15.8% | [4] 14.1% | [5] 17.8% | [6] 8.45%

CC(C)CC(NC(=O)OC(C)(C)C)C(=O)NC(CCC(=O)OC1CCCCC1)C(N)=O (stereo not drawn) (Boc-Leu-Glu(OcHex)-NH2; configuration not given here)
inactive: [1] -4.8% | [2] -12.4% | [3] -8% | [4] 1.5% | [5] 3.4% | [6] 8.75%

O=C1CCCc2ccccc21
inactive: [1] -2.35% | [2] -11.3% | [3] -29.9% | [4] -30.3% | [5] -14% | [6] 1%

Cc1ccc(N2CCCCN(c3ccc(C)cc3)/C(c3ccccc3)=C\2c2ccccc2)cc1
inactive: [1] -8.55% | [2] -7.3% | [3] -7% | [4] -8.2% | [5] -1.35% | [6] -29.9%

N#CC(NNC(=O)Cc1ccccc1)c1c(O)ccc2ccccc12 (configuration not stated)
inactive: [1] 7.45% | [2] -4.9% | [3] 4.5% | [4] -18.2% | [5] -3.15% | [6] -7.25%

Cc1ccc(-c2cc(=S)n(-c3ccccc3)c3nc(=S)n(-c4ccccc4)c(N)c23)cc1
inactive: [1] 14.4% | [2] 24.4% | [3] 18.1% | [4] -12.9% | [5] 23.8% | [6] 25.9%

Cc1ccccc1N=Cc1ccccc1O.[Co]
inactive: [1] 12.2% | [2] 11.2% | [3] 27.4% | [4] -17.4% | [5] 0.3% | [6] 32%

CC(C)CN(CC(=O)Nc1cccc(Cl)c1)CC(C)C
inactive: [1] -4.35% | [2] 11.9% | [3] 4.15% | [4] -17.9% | [5] 5.25% | [6] 2.1%

O=C1C=C(Nc2nc(C(=O)O)cc(=O)[nH]2)c2ccccc2C1=O
inactive: [1] 8.7% | [2] -15.2% | [3] -29.3% | [4] 15.9% | [5] -25.6% | [6] -24.6%

O=C(CBr)OCCC1CCCCC1
inactive: [1] 49.2% | [2] 4.7% | [3] 47.9% | [4] -36.5% | [5] 3.05% | [6] 32.5%

CC1(CBr)COC(c2ccccc2)(c2ccccc2)OC1
inactive: [1] 18.1% | [2] -2.4% | [3] 20.6% | [4] -31.4% | [5] -22.2% | [6] 28.5%

CCOC(=O)NC(=O)c1cn(CCCCCCCCCCC(=O)NCCCN2CCN(CCCNC(=O)CCCCCCCCCCn3cc(C(=O)NC(=O)OCC)c(=O)[nH]c3=O)CC2)c(=O)[nH]c1=O
inactive: [1] -19.2% | [2] 12.9% | [3] -23.8% | [4] -27.4% | [5] 2.25% | [6] -17.6%

COc1ccc2c(c1)C1(C)CCCC(C)(C=O)C1CC2 (configuration not stated)
inactive: [1] 5.5% | [2] -2.75% | [3] -3.65% | [4] -1.25% | [5] 10.4% | [6] 4.75%

Nc1cccc2nsnc12
inactive: [1] 3% | [2] -36.6% | [3] -42.2% | [4] 30.1% | [5] -5.05% | [6] -15.7%

CCOc1ccc(NC=O)cc1
inactive: [1] 0.75% | [2] 8.45% | [3] 5.2% | [4] -3.55% | [5] 18.5% | [6] -11.3%

CCCC(C)c1ccc(OCc2ccc(C)cc2)cc1 (configuration not stated)
inactive: [1] 1.6% | [2] -4.25% | [3] -18.1% | [4] 13.8% | [5] -1.05% | [6] -4.9%

Clc1ccc(OCCSCCOc2ccc(Cl)cc2)cc1
inactive: [1] 8.85% | [2] -17.8% | [3] 12.5% | [4] -22.1% | [5] 0.9% | [6] 2.35%

COc1cc([N+](=O)[O-])c(C)cc1Br
inactive: [1] 3.55% | [2] 3.75% | [3] 4.45% | [4] -18.3% | [5] -10.5% | [6] 9.45%

CN1C(C)(C)CC(O)(C(O)(c2ccccc2)c2ccccc2)CC1(C)C
inactive: [1] 10.4% | [2] -9.35% | [3] -14.6% | [4] -14% | [5] -11.2% | [6] 3.7%
